Screening results from PubChem.
ssDAF12 agonist – S. stercoralis DAF-12 activation, primary screen; HEK293 ssDAF-12/GRIP1 lit1-tk-luc reporter, luminescence; % of 3 µM dafachronic acid response; activation, % at 6.8 µM; actives 1% (n = 370,000); AID 652126;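 active = activation above the mean over all tested compounds plus 3 SD, cut at about 0.9% in these data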;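 also: 0% = DMSO-only wells and 100% = 3 µM delta7-dafachronic acid wells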
DAX1 inh-1 – inhibits human nuclear receptor DAX1. HEK293 Gal4-DAX1 luciferase reporter, luminescence. inhibition, % at 6.75 µM. actives 0.99% (n = 340,000). AID 504766;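 active = inhibition above the mean over all tested compounds plus 3 SD, cut at about 4.2% in these data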;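 also: 0% = DAX1-transfected cells with DMSO and 100% = empty-vector control cells with DMSO; inhibition shows as a rise in luminescence from relieved DAX1 repression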
Target sequence (P51843 207-470 limits assumed): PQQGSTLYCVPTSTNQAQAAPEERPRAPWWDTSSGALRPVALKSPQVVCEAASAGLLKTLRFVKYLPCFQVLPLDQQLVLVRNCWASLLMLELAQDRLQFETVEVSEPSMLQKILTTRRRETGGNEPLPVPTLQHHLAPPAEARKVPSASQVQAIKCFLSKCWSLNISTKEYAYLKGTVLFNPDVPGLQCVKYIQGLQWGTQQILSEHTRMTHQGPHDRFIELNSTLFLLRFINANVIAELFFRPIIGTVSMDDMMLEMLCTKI
hgDAF-12 ag – hgDAF-12 agonism, primary luciferase screen; HEK293 GAL4-hgDAF12 UAS-luciferase reporter, agonist luminescence; normalized to butyrate control; activation, % at 6.8 µM; actives 1.8% (n = 370,000);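 active = activation above a cutoff set at the mean of all screened compounds plus 3 SD, cut at about 10% in these data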;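 also: 0% = DMSO wells and 100% = sodium butyrate wells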
hcDAF-12 act – activates DAF-12 receptor from parasite H. contortus; actives 1.4% (n = 370,000); HEK293 hcDAF-12 lit1-tk-luc reporter, luminescence; 0% DMSO, 100% Δ7-dafachronic acid; AID 652067; activation, % at 6.8 µM;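 active = activation above the mean of all tested compounds plus 3 SD, cut at about 5.5% in these data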;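 also: 100% = response to 3 µM Δ7-dafachronic acid high control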
DAX1 inh-2 – inhibitors of DAX1 repression of SF-1 activated StAR promoter; actives 1.1% (n = 370,000); inhibition, % at 6.8 µM; HEK293T StAR-luciferase reporter, SF-1/DAX-1 repression relief;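 active = inhibition above the mean over all tested compounds plus 3 SD, cut at about 3.6% in these data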;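 also: 0% = DAX-1 cells with DMSO and 100% = cells lacking DAX-1 with DMSO; higher inhibition means more luminescence from relief of DAX-1 repression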
The depositor's hits bear a star; · = not tested or not shown. Hits are enriched below; roughly 4.1% of the tested compounds scored in any of these assays.

SMILES | ssDAF12 agonist | DAX1 inh-1 | hgDAF-12 ag | hcDAF-12 act | DAX1 inh-2
CN(C)/C=N/S(=O)(=O)c1ccc(Cl)cc1 | -1.0 | 4.4* | -1.6 | -1.0 | -0.4
O=C(CCC(=O)c1ccc[nH]1)c1ccc(Cl)cc1 | -0.5 | 2.9 | 12.2* | 6.0* | 1.0
CN1CCN(C(=S)c2ccc(-c3cccc([N+](=O)[O-])c3)o2)CC1 | -0.6 | 7.9* | 9.8 | 6.5* | 1.6
O=C(NC1CCC1)c1ccc(C#Cc2cccc(F)c2)cn1 | -1.0 | · | -1.9 | -2.9 | -0.6
O=C(NCc1ccccc1)C(c1ccc(-c2ccccc2)cc1)n1c(=O)c(-c2ccco2)nc2ccccc21 (stereo unspecified) | 1.3* | · | 1.9 | 2.1 | 0.0
COc1cc([N+](=O)[O-])ccc1NC(=O)Nc1ccc2c(c1)OCCO2 | -1.8 | 0.2 | 0.8 | -2.9 | -0.3
O=C(OCCc1ccccc1)c1cc(O)c(O)c(O)c1 | 0.0 | 0.6 | -1.7 | 6.2* | 2.1
O=C(O)CSCc1nc2scc(-c3ccccc3)c2c(=O)[nH]1 | -1.4 | 5.8* | 2.8 | -1.1 | 0.0
Cn1c(COc2ccccc2)nnc1SCC(=O)Nc1ccc(OCc2ccccc2)cc1 | -1.8 | · | 4.5 | 1.8 | 0.3
CCCC[C@H](C(=O)N(C)c1ccccc1)[C@@H](O)c1ccc(Cl)cc1 | 0.0 | · | 1.8 | -0.7 | -1.0
COc1ccc(C)cc1S(=O)(=O)N(CC(=O)O)c1ccc(C)cc1 | -1.3 | 0.1 | 2.2 | -1.1 | 0.0
Cc1oncc1C(=O)Nc1cccc2ccccc12 | -0.7 | 0.0 | 3.3 | -2.3 | -0.1
CCc1cc(CNC(=O)CCc2nnc(CCCc3ccccc3)o2)on1 | -0.6 | 3.4 | 13.0* | 2.8 | 1.1
COc1ccc(NC(=O)C/C(C)=N/NC(=O)c2cnccn2)c(OC)c1 | -0.3 | 0.6 | 3.5 | -1.5 | 1.2
CCOc1cc(N2CCOCC2)c(OCC)cc1NC(=O)c1ccc2ccccc2n1 | 0.9* | -0.5 | 5.7 | 3.2 | 1.6
CC(C(=O)N1CCc2ccccc21)N1CCN(S(=O)(=O)c2cccs2)CC1 (stereo unspecified) | -1.3 | -0.7 | -0.8 | -1.1 | -0.4
O=C(Nc1ccccc1)c1ccn[nH]1 | 0.0 | 4.3* | 7.7 | 4.7 | 2.3
CN(c1ccc(OCC(=O)NCCc2ccccc2)cc1)S(=O)(=O)c1ccc(Cl)cc1 | -0.5 | -0.4 | 3.1 | 3.2 | 4.2*
C=CCNc1ccc2c(c1)OC[C@H](CC(C)C)NS2(=O)=O | -1.4 | · | -3.5 | -0.3 | -1.3
CN(C)c1ccc(N(C)C)c(C(O)(c2ccccc2)c2ccccc2)c1 | -1.5 | · | -0.7 | -0.9 | -0.5
C(=C\c1ccccc1)/CNCC1CCCO1 (stereo unspecified) | 1.6* | 0.5 | 7.0 | 2.7 | -0.3
C=CCN1C(=O)[C@H](CC(=O)NCCCOCCCC)[C@@]2(C(=O)OCC)CCCC=C12 | -1.0 | · | -1.6 | -1.6 | -0.1
OCC(O)CNC(=S)NC1CCCCC1 (stereo unspecified) | -1.4 | 4.9* | 0.1 | -0.8 | 0.3
CCOC(=O)c1c(C)c(C(=O)Nc2ccc3c(c2)OCO3)c(C)n1C | -1.2 | 0.4 | 2.6 | 0.4 | -0.3
O=CNC(n1cnc2c(N3CCOCC3)ncnc21)C(Cl)(Cl)Cl (stereo unspecified) | -0.1 | 10.0* | -1.8 | -1.3 | -0.1
SMILES | ssDAF12 agonist | DAX1 inh-1 | hgDAF-12 ag | hcDAF-12 act | DAX1 inh-2
Cc1ccc(NC(=O)C2CCN(c3ncccn3)CC2)cc1C | -1.4 | · | 2.7 | -0.9 | -0.3
C#CCN(Cc1cccc(F)c1)C(=O)c1nnc2c3cc(F)ccc3n(S(=O)(=O)c3ccc(OC)cc3)c2n1 | -0.2 | · | 0.3 | 1.4 | 1.0
O=C(/C=C/c1ccccc1)Nc1cccc(C(=O)NC2CC2)c1 | -0.5 | 1.2 | 8.7 | 1.4 | 3.8*
CN(C)S(=O)(=O)N1CCCC(C(=O)c2ccc(-c3ccccc3)cc2)C1 (stereo unspecified) | -1.6 | 4.3* | -1.1 | -0.4 | 0.3
COc1ccc(CCNC(=O)c2cnccn2)cc1 | -1.6 | 0.2 | -1.1 | 1.3 | 1.2
COc1cc(/C=N/NC(=O)c2c(C)nc3ccc(Cl)cn23)cc(OC)c1OC | -1.0 | 5.3* | -1.9 | -1.2 | -0.8
Cc1[nH]c2ccccc2c1/C=N/Nc1nc(N2CCCCC2)nc(N2CCCCC2)n1 | -1.6 | 0.1 | -1.8 | 0.8 | -0.1
COc1ccc(CN2CCCC(N3CCN(c4cccc(Cl)c4)CC3)C2)cc1OC (stereo unspecified) | -1.0 | 2.9 | 0.4 | -1.2 | -0.5
Nc1nc2ncccc2cc1C(=O)C1=C(c2ccccc2)Cc2ccccc21 | -1.1 | · | -3.9 | -0.6 | -2.2
COc1ccc(-c2noc(-c3ccoc3C)n2)cc1 | 1.7* | 7.5* | 11.4* | 5.3 | 4.0*
